Dicer inh: blocks human Dicer maturation of pre-miR-21. z-score at 25 µM. Q9UPY3. cat-ELCCA pre-miR-21 Dicer processing, chemiluminescence; stronger effect = higher value. 47,000 tested, 6% active; in the data active = z-score above about 3, passing the limit was not always enough;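 note: plate controls were vehicle for no effect and no enzyme for full effect; higher signal means more uncleaved substrate so more Dicer inhibition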
An asterisk follows results filed as active. Many of the other results were omitted from the sample, so hits are more common in it than they were.

SMILES	Dicer inh
O=C(COc1ccc2oc3c(c2c1)CCCC3)Nc1cccc(Br)c1	2.4
O=[N+]([O-])c1ccc(-c2nc(-c3cccc(-n4cccc4)c3)no2)cc1	-0.27
NC(=O)c1c(NC(=O)CSc2nc3ccccc3o2)sc2c1CCCC2	-0.19
O=C1CCC(=O)N1CNc1ccccc1C(F)(F)F	-0.13
O=C(CCCSc1nc(-c2ccco2)cc(C(F)(F)F)n1)Nc1ccccc1F	0.84
Cc1nc(-c2cccs2)sc1C(=O)NNC(=O)Nc1ccc(Cl)cc1	0.9
Cc1ccc(C2NC(=O)c3c(sc4c3CCN(C)C4)N2)cc1 (centres undefined)	-0.86
O=C(CSC1=NCCS1)Nc1nc2ccccc2s1	-0.6
Cc1ccc2nc(NS(=O)(=O)c3ccc(Cl)cc3)c(Nc3c(C)n[nH]c3C)nc2c1	8.5
Cc1onc(-c2c(Cl)cccc2Cl)c1NC(=O)NCc1c(N(C)C)cccc1N(C)C	2.5
CCOc1ccc2c(c1)C(=O)c1cc(O)ccc1-2	1
Nc1nnc(-c2ccc(Cl)cc2)s1	8.7*
CSc1nnc(-c2ccc(C)cc2)o1	0.94
COc1ccc(-c2ccc(/C=C/c3cc(C(F)(F)F)[nH]c(=O)n3)o2)cc1Cl	1.6
CC(=O)Nc1ccc2c(c1)OCCOCCOc1cc(NC(C)=O)ccc1OCCOCCO2	-2.3
CS/C(=N/S(=O)(=O)c1ccc(-n2nc(C(F)(F)F)cc2-c2cccs2)cc1)NNC(=O)Nc1ccccc1	4.4*
Cc1cccc(-c2noc(-c3cccs3)n2)c1	1.7
C=CCSc1nnc2c3ccccc3n(CC=C)c2n1	3.2*
CC(C)(C)c1csc(-c2cc3nccc(-c4cccc(C(F)(F)F)c4)n3n2)n1	-0.63
COc1ccc(Br)cc1CN1CCN(C2CCN(Cc3ccccc3)CC2)CC1	0.03
COc1ccc(/C=C/c2nn3c(Cc4ccc(OC)cc4)nnc3s2)cc1	4.7*
Cc1cc(C(=O)c2cc3cc(Cl)ccc3o2)ccc1Cl	-0.47
CS(=O)(=O)Nc1cc(-c2nnc(Nc3ccccc3)c3ccccc23)ccc1N1CCOCC1	0
Cn1c(NCc2ccco2)nc2c1c(=O)n(Cc1ccccc1)c(=O)n2C	0.09
Cc1cc(C)c2c(=O)[nH]c(SCC(=O)c3ccc(O)c(O)c3)nc2n1	3.7*
SMILES	Dicer inh
NNC(=O)c1ccc([N+](=O)[O-])cc1Cl	-0.83
O=C(O)CS/C(=N/S(=O)(=O)c1ccccc1)Nc1cccc(C(F)(F)F)c1	0.1
CC(C)(C)C1CCc2nc(N)c3c(=O)oc4ccccc4c3c2C1 (centres undefined)	5*
Cc1cc(C)n(-c2ccc(-n3cccc3)cc2)n1	0.37
Cc1ccc(-c2cc(=O)n(-c3nc4ccccc4[nH]3)[nH]2)cc1	-0.75
CCOc1c(Nc2ccccc2O)c(=O)c1=O	4.1*
COC(=O)NNc1cc(C(F)(F)F)ccn1	-0.24
O=C(Nc1cc(Cl)ccc1O)C1CC(c2cccc(Br)c2)=NO1 (centres undefined)	3*
CCOC(=O)c1cnn(-c2cc(Cl)cc(Cl)c2)c1C(C)C	-1.4
COC(=O)C1=C(C)NC2=C(C(=O)CC(C)(C)C2)C1c1ccccc1OC (centres undefined)	2.8
CCCCNC1=CC(=O)CC(C)(C)C1	1.8
CCn1c2ccccc2c2cc(CN3CCN(S(C)(=O)=O)CC3)ccc21	5.4*
Cc1ccc(C(=O)/C=C/Sc2cc(Cl)ccc2Cl)cc1	-1.6
O=C(CC1SC(=O)NC1=O)Nc1ccc(O)cc1 (centres undefined)	-0.11
Cc1ccsc1/C=C/c1cc(C(F)(F)F)[nH]c(=O)n1	1.1
CCCCCOc1cccc(C2c3c(oc4ccccc4c3=O)C(=O)N2c2nccs2)c1 (centres undefined)	-0.96
Cc1ccc2nc(-c3ccc(N)cc3)oc2c1	0.3
CCOC(=O)c1c(C)n(-c2ccccc2)c2ccc(OC(C)=O)cc12	1.4
O=C(O)c1ccccc1SC/C(=N\O)c1ccc([N+](=O)[O-])cc1	-0.06
CC(C)S(=O)(=O)C/C(N)=N/OS(=O)(=O)c1ccc(Cl)cc1	-1.5
COc1ccc(C2C3=C(CC(c4ccco4)CC3=O)Nc3nc4ccccc4n32)cc1 (centres undefined)	3.1*
c1ccc(OCc2nc3c4c5c(sc4ncn3n2)CCCC5)cc1	0.64
O=C(NC(=S)N1CCCCC1)c1ccccc1	1.4
C/C(=C\C#N)NC(=O)c1nccnc1C(=O)O	4.6*
O=S(=O)(NC1Cc2ccccc2C1)c1cc(C(F)(F)F)ccc1Cl	-3.3
SMILES	Dicer inh
CCN(C(=O)c1ccccc1)c1cccc2ccccc12	-1.2
Clc1ccccc1CSc1nnc2c(n1)[nH]c1ccccc12	-1.2
NC(=O)C1CCN(C2CC(=O)N(c3ccc(Br)cc3)C2=O)CC1 (centres undefined)	0.5
N#Cc1cc2c(nc1SCC(=O)Nc1ccc(S(=O)(=O)Nc3nccs3)cc1)CCCCC2	1.5
COC(=O)CSc1nc2ccc(Cl)cc2s1	0.92
c1csc(CNc2nc3ccccc3n2CCN2CCOCC2)c1	2.2
CCOC(=O)C1=C(C)NC2=C(C(=O)CC(c3cccs3)C2)C1c1ccc(CC)s1 (centres undefined)	0.15
COc1ccc(C2CC(=O)C3=C(C2)Nc2ccccc2NC3c2ccc(OC(C)=O)cc2)cc1OC (centres undefined)	-0.1
CN(C)c1ccc(N2C(=O)CC(c3ccccc3)CC2=O)cc1	1.9
Fc1ccc(NCc2ccncc2)cc1	3.5*
CC(=O)C1C(=O)CC(c2ccc(Cl)cc2)CC1=O (centres undefined)	4.1
CCSc1ccsc1C1C(C#N)=C(N)N(c2cccnc2)C2=C1C(=O)CC(c1ccccc1)C2 (centres undefined)	0.14
COc1ccc(C2C(C#N)=C(N)OC3=C2C(=O)CC(c2ccccc2)C3)cc1 (centres undefined)	2.5
Cc1cc(C)c2c(c1)-c1cc(C)nn1C(c1cccc(O)c1)N2 (centres undefined)	1.2
